Laboratory results: PubChem BioAssay (EPA / NIEHS)
Activity calls are given as the source filed them. How the source made its calls: active means hit-call score of the fitted dose curve at least 0.9, where 1 is the maximum; inactive means score below 0.9.

Assay: ATG_GATA_CIS: Attagene CIS-FACTORIAL HepG2 Assay for human GATA Binding Protein (AID 2282944)
Conditions: HepG2 GATA cis-element reporter, Attagene multiplex mRNA; actives raise or lower the signal
Summary of the method: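 Transient MRTU transfection, HepG2, 24 h compound exposure. Total RNA → oligo(dT) RT → PCR → 6-FAM primer extension → HpaI cut → CE. Bidirectional fit vs DMSO.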
In the case of `C=C(C)C(=O)OCCO`, the outcome is reported as “inactive”. In the case of `C1=Cc2ccccc2C1`, the outcome is reported as “inactive”. For `CCOC(=O)CC`, the outcome was “inactive”. With `CCC(=O)Oc1ccc(/C(CC)=C(\CC)c2ccc(OC(=O)CC)cc2)cc1` the outcome was “inactive”. In the case of `CO[Si](CCC1CCC2OC2C1)(OC)OC` (configuration not stated), the outcome is reported as “inactive”. In the case of `Cc1cc(=O)n(-c2ccccc2)n1C`, the outcome is reported as “inactive”. In the case of `FC(F)(F)C(=NOCC1OCCO1)c1ccc(Cl)cc1`, the outcome is reported as “inactive”. For `CCOC(=O)N1CCC(=C2c3ccc(Cl)cc3CCc3cccnc32)CC1`, the outcome was “inactive”. With `COc1cc(C)ccc1C(C)C` the outcome was “inactive”. For `CCCCCCCOC(=O)CCC`, the outcome was “inactive”. In the case of `Cc1ccc(C(C)c2ccc(C)c(C)c2)cc1C`, the outcome is reported as “inactive”. For `O=C(/C=C/C=C/c1ccc2c(c1)OCO2)N1CCCCC1`, the outcome was “inactive”. For `CC(C)=CCC[C@H](C)CCO`, the outcome was “inactive”. For `O=C1CCCCCCCCCCC(=O)OCCO1`, the outcome was “inactive”. For `COCC(C)N` (configuration not stated), the outcome was “inactive”. For `CC(=O)[C@@]1(O)CC[C@H]2[C@@H]3C[C@H](C)C4=CC(=O)C=C[C@]4(C)[C@@]3(F)[C@@H](O)C[C@@]21C`, the outcome was “inactive”. With `CC(C)CC(O)Cc1ccccc1` (configuration not stated) the outcome was “inactive”. For `CCCCOCCOC(=O)COc1nc(Cl)c(Cl)cc1Cl`, the outcome was “inactive”. In the case of `C=C[Si](OC(C)=O)(OC(C)=O)OC(C)=O`, the outcome is reported as “inactive”. In the case of `Cc1c(C)c([N+](=O)[O-])c(C(C)(C)C)c([N+](=O)[O-])c1C`, the outcome is reported as “inactive”. With `O=[N+]([O-])C1(Br)COCOC1` the outcome was “inactive”. In the case of `CC(C)=CC1CC(C)CCO1` (configuration not stated), the outcome is reported as “inactive”. With `Nc1ccc(-c2ccc(F)cc2)cc1` the outcome was “inactive”. For `FC(F)=C(F)OC(F)(F)C(F)(F)C(F)(F)F`, the outcome was “inactive”. With `CCCOC(=O)CCCCC(=O)OCCC` the outcome was “inactive”. With `CCCCC(CC)COC(=O)c1ccccc1O` (configuration not stated) the outcome was “inactive”. For `CCc1nccnc1C`, the outcome was “inactive”. For `CC(=O)Nc1ccc2c(c1)Cc1cc(NC(C)=O)ccc1-2`, the outcome was “inactive”. For `OCCCS`, the outcome was “inactive”. For `Cc1cccc(OCCOc2cccc(C)c2)c1`, the outcome was “inactive”. With `Cc1ccc([N+](=O)[O-])cc1S(=O)(=O)O` the outcome was “inactive”. For `COC(=O)c1cc(Cl)ccc1[N+](=O)[O-]`, the outcome was “inactive”. In the case of `Cc1oncc1C(=O)Nc1ccc(C(F)(F)F)cc1`, the outcome is reported as “inactive”. For `CC(C)c1ccc2cc(C(C)C)ccc2c1`, the outcome was “inactive”. For `C=CC(=O)OCCOC(=O)C=C`, the outcome was “inactive”. For `CCCCCCCCCCCCCOP(=O)(O)O`, the outcome was “inactive”.

Assay: ATG_GLI_CIS: Attagene CIS-FACTORIAL HepG2 Assay for human Zinc Finger Protein GLI1 (AID 2282945)
Conditions: HepG2, Attagene cis-factorial reporter mRNA, GLI element; actives raise or lower the signal
Summary of the method: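 Bidirectional curve fits relative to DMSO, using reporter mRNA levels from RT-PCR plus capillary electrophoresis. Cells were HepG2 transiently carrying cis-regulated reporter constructs, harvested 24 h after dosing.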
With `C=C(C)C(=O)OCCO` the outcome was “inactive”. For `C1=Cc2ccccc2C1`, the outcome was “inactive”. For `CCC(=O)Oc1ccc(/C(CC)=C(\CC)c2ccc(OC(=O)CC)cc2)cc1`, the AC50 was 51.5 µM (active). With `CO[Si](CCC1CCC2OC2C1)(OC)OC` (configuration not stated) the outcome was “inactive”. In the case of `CCCCCC/C=C\CCCCCCCC(=O)O`, the outcome is reported as “inactive”. In the case of `Cc1cc(=O)n(-c2ccccc2)n1C`, the outcome is reported as “inactive”. For `FC(F)(F)C(=NOCC1OCCO1)c1ccc(Cl)cc1`, the outcome was “inactive”. In the case of `CCOC(=O)N1CCC(=C2c3ccc(Cl)cc3CCc3cccnc32)CC1`, the outcome is reported as “inactive”. In the case of `COc1cc(C)ccc1C(C)C`, the outcome is reported as “inactive”. In the case of `CCCCCCCOC(=O)CCC`, the outcome is reported as “inactive”. For `Cc1ccc(C(C)c2ccc(C)c(C)c2)cc1C`, the AC50 was 146 µM (active). For `O=C(/C=C/C=C/c1ccc2c(c1)OCO2)N1CCCCC1`, the outcome was “inactive”. For `CC(C)=CCC[C@H](C)CCO`, the outcome was “inactive”. With `O=C1CCCCCCCCCCC(=O)OCCO1` the outcome was “inactive”. With `CC(=O)[C@@]1(O)CC[C@H]2[C@@H]3C[C@H](C)C4=CC(=O)C=C[C@]4(C)[C@@]3(F)[C@@H](O)C[C@@]21C` the outcome was “inactive”. In the case of `CC(C)CC(O)Cc1ccccc1` (configuration not stated), the outcome is reported as “inactive”. For `CCCCOCCOC(=O)COc1nc(Cl)c(Cl)cc1Cl`, the outcome was “inactive”. For `COC(=O)/C=C\C(=O)O`, the outcome was “inactive”. In the case of `Cc1c(C)c([N+](=O)[O-])c(C(C)(C)C)c([N+](=O)[O-])c1C`, the outcome is reported as “inactive”. In the case of `O=[N+]([O-])C1(Br)COCOC1`, the outcome is reported as “inactive”. For `CC(C)=CC1CC(C)CCO1` (configuration not stated), the outcome was “inactive”. For `Nc1ccc(-c2ccc(F)cc2)cc1`, the outcome was “inactive”. In the case of `FC(F)=C(F)OC(F)(F)C(F)(F)C(F)(F)F`, the outcome is reported as “inactive”. With `CCCOC(=O)CCCCC(=O)OCCC` the outcome was “inactive”. For `OCCN(CCO)c1ccccc1`, the outcome was “inactive”. With `O=C(O)c1cc(Cl)cc([N+](=O)[O-])c1Cl` the outcome was “inactive”. With `CCCCC(CC)COC(=O)c1ccccc1O` (configuration not stated) the outcome was “inactive”. In the case of `CCc1nccnc1C`, the outcome is reported as “inactive”. For `CC(=O)Nc1ccc2c(c1)Cc1cc(NC(C)=O)ccc1-2`, the outcome was “inactive”. With `OCCCS` the outcome was “inactive”. For `Cc1cccc(OCCOc2cccc(C)c2)c1`, the outcome was “inactive”. In the case of `COC(=O)c1cc(Cl)ccc1[N+](=O)[O-]`, the outcome is reported as “inactive”. For `Cc1oncc1C(=O)Nc1ccc(C(F)(F)F)cc1`, the outcome was “inactive”. With `CC(C)c1ccc2cc(C(C)C)ccc2c1` the outcome was “inactive”. With `C=CC(=O)OCCOC(=O)C=C` the outcome was “inactive”. In the case of `CCCCCCCCCCCCCOP(=O)(O)O`, the outcome is reported as “inactive”.
